Among all 330,000 compounds or so, about 1,400 (0.42%) were called active. For the sample, actives were picked, then their nearest neighbours and some compounds at random. Values without a mark were called inactive.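 Rule for the calls: active = inhibition above its plate's threshold, mean inhibition of all tested compounds on the plate plus 3 SD (cut at about 37% in these data); inactive = the rest.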

Chain of Orexin/Hypocretin receptor type 1 (Homo sapiens) (O43613 whole entry, looked up): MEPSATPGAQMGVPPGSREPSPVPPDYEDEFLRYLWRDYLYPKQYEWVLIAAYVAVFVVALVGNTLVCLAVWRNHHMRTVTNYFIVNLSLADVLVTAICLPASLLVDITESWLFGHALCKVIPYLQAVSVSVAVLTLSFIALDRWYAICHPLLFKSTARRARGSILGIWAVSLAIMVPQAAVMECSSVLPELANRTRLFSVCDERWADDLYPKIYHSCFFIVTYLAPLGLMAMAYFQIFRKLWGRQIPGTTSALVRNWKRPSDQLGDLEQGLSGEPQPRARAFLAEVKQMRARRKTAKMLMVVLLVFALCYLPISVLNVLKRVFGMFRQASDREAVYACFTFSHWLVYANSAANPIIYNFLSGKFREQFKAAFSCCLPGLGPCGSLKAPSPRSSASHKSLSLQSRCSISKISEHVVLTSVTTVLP

This experiment has as its target Orexin/Hypocretin receptor type 1 (Homo sapiens) (UniProt O43613). The experiment can be described thus: OX1R (HCRTR1) antagonists, primary screen, fluorescence, CHO/OX1R cells, Fluo-8 calcium, orexin A (AID 434989).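 Note: 0% = orexin A challenge wells and 100% = SB-334867-A antagonist wells.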 The settings on record: Fluo-8 calcium fluorescence, at 5 µM, hits give high values.
With `O=C(COC(=O)CN1C(=O)C2CCCCC2C1=O)Nc1ccc(F)c(F)c1F` (stereo not drawn), the inhibition is -8.95%. On to `O=C(COC(=O)Cc1ccc([N+](=O)[O-])cc1)NC1CCCCCC1`, for which the inhibition is -29.4%. The value for `O=C1CSc2ccc(C(=O)NCc3ccccn3)cc2N1` was 7.19%; that for `Cc1c(CN2CC[C@@H](N3CCN(c4ccccn4)CC3)[C@H](O)C2)[nH]c2ccc(F)cc12` was -18.8%.

Take `COc1ccccc1CNC(=O)c1ccc(Cl)c(S(=O)(=O)N2CCCC2)c1`: the inhibition is -20%. `S=c1[nH]nc(-c2cc(-c3ccccc3)n[nH]2)n1/N=C/c1c2ccccc2cc2ccccc12`: the inhibition is 44.8% (active).

As for `Cc1ccc(NC(=O)c2ccc(Cl)nc2)cc1S(=O)(=O)N1CCOCC1`, the inhibition is -13.6%. On to `CCOc1ccccc1Nc1ccc2nonc2c1[N+](=O)[O-]`, for which the inhibition is -9.48%. The value for `Cc1ccc(S(=O)(=O)N2[C@@H](c3cccc4ccccc34)C(C(=O)O)=C[C@H]2C(C)(C)C)cc1` was -3.21%.

Take `O=C(CNC(=O)c1ccccc1)Oc1ccc([N+](=O)[O-])cc1`: the inhibition is -4.15%.

Consider `Cc1nn(C)cc1N1C(=O)c2cccc3c(N)ccc(c23)C1=O`, for which the inhibition was 38.4% (active). As to `Cc1ccccc1OCC(=O)Nc1ccc(N2CCN(C(=O)C(C)C)CC2)c(Cl)c1`, the inhibition is 47.2% (active).

Turning to `Cc1ccc(S(=O)(=O)NC[C@H]2O[C@@H](n3cnc4c(N)ncnc43)[C@H](O)[C@@H]2O)s1`, the inhibition was -0.44%. Under `CCCCCCCCCCOC(=O)Cn1c(COc2ccc(C)cc2)[n+](C)c2ccccc21` stands 51.1% (active); under `CN(C)C(=O)CCc1ccc2c3c([nH]c2c1)[C@]1(C)[C@@H](C(=O)N2CCCCC2)C[C@H](CC(=O)NCCC2=CCCCC2)C(=O)N1CC3`, -30.3%. The value for `O=C(/C=C/c1ccc(Cl)c([N+](=O)[O-])c1)c1ccc(O)cc1` was -19.1%.

Take `Oc1cccc(/C=N/Nc2ccc(Cl)nn2)c1O`: the inhibition is -18.9%. With `Cc1ccc(C)c(N2CCN(C(=O)CCc3nc(-c4cccc(C(F)(F)F)c4)no3)CC2)c1`, the inhibition was -15.5%. The value for `CN(C(=O)CN(CCO)CC(=O)N(C)C(C)(C)Cc1ccccc1)C(C)(C)Cc1ccccc1` was 68.2% (active); that for `COC(=O)[C@]1(Cc2ccccc2)N[C@H](CN(C)S(=O)(=O)c2ccc(OC(F)(F)F)cc2)[C@@H]2C(=O)N(Cc3ccccc3)C(=O)[C@@H]21` was -14.3%. Under `Cc1cc(-c2csc(N)n2)c(C)n1Cc1ccccc1` stands -19.7%. The value for `C/C=C/c1ccc(OCC(=O)NNC(=O)CN(C)S(=O)(=O)c2ccc(C)cc2)c(OC)c1` was -47.6%. In the case of `CCCC(=O)NC(Nc1ccccc1OC)C(Cl)(Cl)Cl` (stereo not drawn), the inhibition was -0.68%. Consider `Cc1ccc(-n2[nH]c(C)c(/C=N/N3C(=O)c4cccc5cccc(c45)C3=O)c2=O)cc1`, for which the inhibition is -11.8%. The value for `CN(c1ccccc1)c1ccc(/C=c2\s/c(=C(/C#N)C(=O)C(C)(C)C)n(Cc3ccco3)c2=O)cc1` was 42% (active); that for `O=C(CCNC(=O)c1ccccc1)Nc1nc2ccccc2s1` was -8.05%. The value for `Cc1ccc(C(=O)NCCNC(=O)c2cnccn2)cc1` was -1.97%. Under `CCCCCCCC(=O)NC(Nc1ccccc1OC)C(Cl)(Cl)Cl` (stereo not drawn) stands 51.6% (active). For the compound `O=C(NCCN1C(=O)S/C(=C\c2cccnc2)C1=O)c1cccc(OC(F)F)c1`, the inhibition is -28.3%. The value for `CN(c1ccccc1)S(=O)(=O)c1cccc(NC(=O)Cc2ccc(Cl)cc2)c1` was 42.1% (active).

For the compound `COc1ccc2nc3n(c(=O)c2c1)-c1ccc(Cl)cc1C(=O)NC3Cc1ccccc1` (stereo not drawn), the inhibition was -24.8%.

As to `CC(C)(C)c1ccc(/C=C/C(=O)Nc2ncccn2)cc1`, the inhibition was -7.7%. On to `CN(C)CCNC(=O)c1[nH]nc2c1CCc1ccccc1-2`, for which the inhibition is -12%. The value for `Cc1ccc(C(=O)OCc2nc(N)nc(Nc3ccccc3C)n2)cc1` was -15.1%. Under `O=C(Nc1cccc2cccnc12)c1cccc(N2C(=O)CCC2=O)c1` stands 45.5% (active); under `Cc1ccc(N2C(=O)N3[C@@H]4c5ccccc5OC[C@@H]4[C@@H](c4ccccc4)[C@@]3(C)C2=O)cc1`, -30.9%.

`CN(C)C(=O)CCc1ccc2c3c([nH]c2c1)[C@]1(CCc2ccccc2)[C@@H](C(=O)N2CCCCC2)C[C@H](CC(=O)NCCC2=CCCCC2)C(=O)N1CC3`: the inhibition was -7.84%. For the compound `CC(NC(=O)COC(=O)c1ccc2ccccc2n1)c1ccccc1` (stereo not drawn), the inhibition was -14.8%. Under `CCCCn1c(N)c(N(CCOC)C(=O)c2cccc(OCc3ccccc3)c2)c(=O)[nH]c1=O` stands -25.9%; under `C=CCC[C@H](Cc1ccc(F)cc1)C(=O)OC[C@H](C)NC(=O)[C@H](CC=C)CC(=O)N(CCO)Cc1ccccc1`, 6.31%. Under `CN(Cc1ccccc1)C(=O)COC(=O)/C=C/c1ccc2c(c1)OCO2` stands -11.9%. Regarding `COc1ccc(S(=O)(=O)N2CCCCCC2)cc1NC(=O)Cc1ccc(OC)c(OC)c1`, the inhibition is -23.5%.

On to `O=C(NNS(=O)(=O)c1c(F)cc(F)c(Cl)c1F)C12CC3CC(CC(C3)C1)C2`, for which the inhibition is 4.78%. Under `COc1ccccc1NC(=O)CCCc1c[nH]c2ccccc12` stands -3.22%; under `Cn1c(N)c(C(=O)COC(=O)c2cnc(Cl)c(Cl)c2)c(=O)n(C)c1=O`, -7.14%. Under `Oc1c(Cl)cc(Cl)c(Cl)c1Cc1c(O)c(Cl)cc(Cl)c1Cl` stands 42.3% (active); under `CCN(CC)c1ccc(/C=N/NC(=O)CNC(=O)c2cccnc2)cc1`, -5.59%. The value for `COc1ccc(NC(=O)Nc2ccc3c(c2)C(=O)N([C@H](C)CO)C[C@H](C)[C@@H](CN(C)C(=O)Nc2ccc4c(c2)OCO4)O3)cc1` was 1.29%; that for `C=CCn1c(SCC(=O)NCc2ccccc2)nnc1-c1cc(Br)ccc1O` was -7.43%; that for `CN(c1ccccc1)S(=O)(=O)c1cccc(NC(=O)Cc2c(F)cccc2Cl)c1` was 11.3%. As for `CCOC(=O)Cn1c(-c2cccnc2Cl)nc2ccccc21`, the inhibition is -7.78%. The value for `Cc1ccc(NC(=O)C2CCCN2S(=O)(=O)c2cccc3cccnc23)c(C)c1` (stereo not drawn) was -30.7%. Under `Cc1cccc(NS(=O)(=O)c2ccc(C)c(C(=O)NCc3cccnc3)c2)c1` stands -9.11%.

By inhibition is commonly meant the drop in the measured response relative to a control, in per cent.

(Values after PubChem BioAssay AID434989 (The Scripps Research Institute Molecular Screening Center, 2010).)
